Measured values published in PubChem BioAssay (NCATS).
Values without a mark were called inactive. Active and inactive are the calls of the source. Calls follow the shape of the dose curve; as a rule, active = well fitted activation curve with a large enough effect; inconclusive = small, poorly fitted or top-dose-only effect; inactive = flat fitted curve, though single readings scatter.

Experiment: Cellular Toxicity (caspase-3) N2a (AID 665);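 also: compound exposure lasted 16 h at 37 °C before readout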
Settings: N2a cells, luminescence, normalized: DMSO 0%, 10 µM staurosporine 100%; series mostly up to 92.2 µM; caspase-3 activation: at the top concentration
From the text: NIH Chemical Genomics Center [NCGC]
NIH Molecular Libraries Screening Centers Network [MLSCN]
National Institutes of Environmental Health Sciences [NIEHS]
National Toxicology Program [NTP]
We have developed a 1536-well cell-based assay for quantitative high throughput screening (qHTS) against a number of cell lines to determine in vitro caspase 3/7 activity of small molecules. This particular assay uses the N2a cell line which is derived from mouse neuroblastoma.
NCGC Assay Protocol Summary:
The Caspase-Glo 3/7 assay (Promega) is a homogeneous method to measure caspase-3 and caspase-7 activities in cultured cells. The quantitation of caspase 3/7 activity is based on the cleavage of a peptide-aminoluciferin substrate. After caspase cleaves the substrate the free aminoluciferin is liberated and serves as the substrate of luciferase, which generates the light. The luminescent signal is proportional to the amount of caspase 3/7 activity present.
Using the Caspase-Glo 3/7 assay, the amount of caspase 3/7 activity was measured in the N2a cells with complete culture medium following compound treatment for 16 hours. The assay was performed in opaque white 1536-well plates. In the screen, staurosporine and doxorubicin were used as positive controls. Library compounds were measured for their ability to cause the activation of caspase 3/7 in the cell line, as reflected by an increase in luminescence signal, in a concentration-dependent manner. Data were normalized to the controls for basal activity (DMSO only) and 100% stimulation (10 uM staurosporine). AC50 values were determined from concentration-response data modeled with the standard Hill equation.
qHTS protocol for caspase 3/7 assay in mouse N2a cell line
[Step] [Parameter] [Value] [Description]
1. Reagent; 5 uL; 1500 mouse N2a cells/well
2. Time; 5 hr; 37 °C incubation
4. Controls; 23 nL; doxorubicin 7 pM to 100 uM & staurosporine 1.4 pM to 20 uM
5. Time; 16 hr; 37 °C incubation
6. Reagent; 5 uL; Caspase-Glo 3/7 reagent
7. Time; 1 hr; Room Temperature
8. Detection; Luminescence; Viewlux plate reader
Keywords: caspase 3/7, apoptosis, mouse N2a cell line, luminescence, NTPHTS, NTPHTS_NCGC, NIEHS, EPA, DSSTox, MLSMR, MLSCN, NIH Roadmap, qHTS, NCGC

Compound	caspase-3 activation [%]	outcome
c1ccc2ccccc2c1	2.29	
Cc1ncc[nH]1	3.6	
OB(O)O	-3.26	
O.O.O.O.O.O.O.O=S(=O)([O-])[O-].[Co+2]	-8.04	
NCCN	1.66	
CCOC(C)OCC	-0.966	
C[C@H](CCC(=O)O)[C@H]1CC[C@H]2[C@@H]3CC[C@@H]4C[C@H](O)CC[C@]4(C)[C@H]3C[C@H](O)[C@]12C	-2.34	
CC/C=C\C/C=C\C/C=C\CCCCCCCC(=O)O	0.265	
Oc1ccc(/C=C/c2cc(O)cc(O)c2)cc1	-20	
OCc1ccccc1	-2.92	
CCCCC	1.44	
CC[C@H]1OC(=O)[C@H](C)[C@@H](O[C@H]2C[C@@](C)(OC)[C@@H](O)[C@H](C)O2)[C@H](C)[C@@H](O[C@@H]2O[C@H](C)C[C@H](N(C)C)[C@H]2O)[C@](C)(O)C[C@@H](C)CN(C)[C@H](C)[C@@H](O)[C@]1(C)O	-7.1	
CC(C)O	-0.146	
Nc1ncnc2c1ncn2[C@H]1CC[C@@H](CO)O1	-1.74	
CC(C)(C)CC(C)(C)c1ccc(OCCO)cc1	0.4	
OC[C@H]1O[C@@H]2O[C@H]3[C@H](O)[C@@H](O)[C@@H](O[C@H]4[C@H](O)[C@@H](O)[C@@H](O[C@H]5[C@H](O)[C@@H](O)[C@@H](O[C@H]6[C@H](O)[C@@H](O)[C@@H](O[C@H]7[C@H](O)[C@@H](O)[C@@H](O[C@H]1[C@H](O)[C@H]2O)O[C@@H]7CO)O[C@@H]6CO)O[C@@H]5CO)O[C@@H]4CO)O[C@@H]3CO	-2.79	
[O-][N+](=Nc1ccccc1)c1ccccc1	-1.67	
Nc1ccc(N=Nc2ccccc2)c(N)n1	-14.7	

Compound	caspase-3 activation [%]	outcome
C[C@H](CCC(=O)O)[C@H]1CC[C@H]2[C@@H]3[C@H](O)C[C@@H]4C[C@H](O)CC[C@]4(C)[C@H]3C[C@H](O)[C@]12C	-2.26	
O=P(O)(O)O	-2.22	
Nc1nccs1	-1.71	
CC1=CC(=O)NS(=O)(=O)O1	-2.64	
Oc1cccc(O)c1O	-6.81	
C[C@H]1O[C@@H](O[C@H]2[C@@H](O)C[C@H](O[C@H]3[C@@H](O)C[C@H](O[C@H]4CC[C@@]5(C)[C@H](CC[C@@H]6[C@@H]5C[C@@H](O)[C@]5(C)[C@@H](C7=CC(=O)OC7)CC[C@]65O)C4)O[C@@H]3C)O[C@@H]2C)C[C@H](O)[C@@H]1O	2.69	
ClC(Cl)Cl	-1.98	
Cc1ccc(S(=O)(=O)O)cc1C	0.546	
C/C=C/C=C/C(=O)O	0.578	
CO	-0.104	
CC1=CCC2CC1C2(C)C (stereo unspecified)	1.92	
COC(=O)c1ccccc1O	-0.524	
CCCCO		inactive
O=c1n(CC2CO2)c(=O)n(CC2CO2)c(=O)n1CC1CO1 (stereo unspecified)	15.8	
OCC(O)CO		inactive
OCl	3.82	
CO/N=C(/C(=O)N[C@@H]1C(=O)N2C(C(=O)O)=C(COC(N)=O)CS[C@H]12)c1ccco1	-5.13	
NC(N)=O	-3.67	
